About 83,000 compounds went through this panel and 20% of them were active in at least one assay; those are over-represented in the sample as a whole.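 Note: values are percent growth. 100 is the growth of untreated cells, values between 100 and 0 indicate rising inhibition; between -100 and 0 indicates cell death.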 Values without a mark were called inactive. Activity calls are given as the source filed them. How the source made its calls: active means growth percent below 10; inactive means the rest.

The source of these data is PubChem BioAssay (NCI).

Some test systems named below: K-562 leukemia; MALME-3M melanoma; MDA-MB-231 breast; RXF 393 renal; SF-268 CNS; SF-295 CNS; SF-539 CNS; UACC-257 melanoma; M14 melanoma; HCT-15 colon; HT29 colon; SNB-75 CNS; SNB-19 CNS; U251 CNS; PC-3 prostate; SK-MEL-5 melanoma; UACC-62 melanoma; LOX IMVI melanoma; SK-MEL-28 melanoma; SK-MEL-2 melanoma.
Experiment in all cases: NCI-60 one-dose screen, 48 h (100 = growth as untreated, 0 = no growth, -100 = all killed)
Settings in all cases: 10 µM unless noted

As for `CS(=O)(=O)c1ccc(-c2nc3ccccn3c2C=Nc2ccc(Cl)cc2)cc1`, the growth is 23.6% in the experiment on K-562 leukemia; 93.6% in the experiment on MALME-3M melanoma; 85.5% with MDA-MB-231 breast; 105% in the experiment with RXF 393 renal; 75.4% in the experiment with SF-268 CNS; 87.9% with SF-295 CNS. The growth in the experiment on SF-539 CNS is 84.1%; in the experiment on UACC-257 melanoma, 88.4%; in the experiment with M14 melanoma it was 43.8%; with HCT-15 colon it was 34.3%; in the experiment with HT29 colon, 75.7%; in the experiment on SNB-75 CNS, 77.9%. Further, the growth in the experiment with SNB-19 CNS is 89.1%; with U251 CNS, 91.9%; with PC-3 prostate it was 57.8%; in the experiment with SK-MEL-5 melanoma, 68.6%; in the experiment with UACC-62 melanoma, 24.5%; in the experiment with LOX IMVI melanoma, -59.2% (active). The growth in the experiment on SK-MEL-28 melanoma is 74.3%; with SK-MEL-2 melanoma, 107%.

Regarding `CCOc1ccc([C@H]2C(C(=O)c3ccc(Cl)cc3)C3(N[C@@H]2c2ccccc2)C(=O)Nc2ccc(Br)cc23)cc1` (stereo not given in full), the growth is 14.2% with K-562 leukemia; 64.8% in the experiment with MALME-3M melanoma; 11% in the experiment with MDA-MB-231 breast; 16.6% with RXF 393 renal; 28.9% in the experiment on SF-268 CNS; 37.8% in the experiment with SF-295 CNS. Further, the growth is 48.8% in the experiment with SF-539 CNS; 68.5% in the experiment on UACC-257 melanoma; 37.6% in the experiment with M14 melanoma; 33.4% with HCT-15 colon; -27.1% (active) with HT29 colon; 26.9% in the experiment with SNB-75 CNS. The growth was 47.6% in the experiment with SNB-19 CNS; 13.5% in the experiment on U251 CNS; 13.8% in the experiment with PC-3 prostate; 47.8% in the experiment on SK-MEL-5 melanoma; 51.4% in the experiment with UACC-62 melanoma; -36.2% (active) with LOX IMVI melanoma. For the same molecule, the growth with SK-MEL-28 melanoma was 75.2%; in the experiment with SK-MEL-2 melanoma, 56.6%.

For `CCN1CCN(/C(=N\c2sc(-c3ccccc3)nc2-c2ccccc2)c2ccccc2)CC1`, the growth in the experiment with K-562 leukemia was 32.8%; in the experiment with MALME-3M melanoma it was 108%; in the experiment with MDA-MB-231 breast, 79.9%; in the experiment on RXF 393 renal, 72.1%; in the experiment on SF-268 CNS it was 89.2%; in the experiment on SF-295 CNS, 111%. In addition, the growth in the experiment with SF-539 CNS was 87.8%; in the experiment on UACC-257 melanoma it was 80.4%; in the experiment on M14 melanoma it was 81.1%; with HCT-15 colon, 38.1%; in the experiment on HT29 colon, 32.6%; in the experiment with SNB-75 CNS, 89.1%. The growth in the experiment with SNB-19 CNS is 84.8%; in the experiment on U251 CNS it was 67.4%; with PC-3 prostate, 65.8%; with SK-MEL-5 melanoma, 93.4%; in the experiment with UACC-62 melanoma, 55.3%; in the experiment on LOX IMVI melanoma, 80.1%. Also, the values for the growth in the experiment on SK-MEL-28 melanoma and with SK-MEL-2 melanoma were 80.6% and 102%, respectively.

Take `Cc1c(NC(=O)CSc2nc3sc4c(c3c(=O)n2-c2ccc(Cl)cc2)CCCC4)c(=O)n(-c2ccccc2)n1C`: the growth was 90.2% in the experiment on K-562 leukemia; 102% in the experiment on MALME-3M melanoma; 93.4% with MDA-MB-231 breast; 104% in the experiment with RXF 393 renal; 80.3% in the experiment on SF-268 CNS; 95.5% with SF-295 CNS. Also, the growth with SF-539 CNS was 89.5%; in the experiment on UACC-257 melanoma, 102%; with M14 melanoma, 95.2%; in the experiment with HCT-15 colon, 93.3%; with HT29 colon, 101%; in the experiment on SNB-75 CNS, 72.6%. Besides, the growth in the experiment on SNB-19 CNS is 79.7%; in the experiment on U251 CNS, 104%; in the experiment with PC-3 prostate, 94.4%; in the experiment with SK-MEL-5 melanoma, 87.2%; with UACC-62 melanoma it was 83.1%; with LOX IMVI melanoma, 89.5%. The figures for the growth in the experiment on SK-MEL-28 melanoma and with SK-MEL-2 melanoma were 89.2% and 110%, respectively.

Consider `Cc1cccc(/C=C/c2nn3c(-c4ccco4)nnc3s2)c1`, for which the growth in the experiment with K-562 leukemia was 93%; in the experiment on MALME-3M melanoma, 96.9%; with MDA-MB-231 breast it was 98.2%; in the experiment on RXF 393 renal it was 111%; in the experiment on SF-268 CNS it was 105%; in the experiment on SF-295 CNS it was 94.5%. The growth was 94.9% in the experiment with SF-539 CNS; 98.3% in the experiment with UACC-257 melanoma; 101% with M14 melanoma; 88.1% with HCT-15 colon; 104% in the experiment with HT29 colon; 100% in the experiment with SNB-75 CNS. Besides, the growth with SNB-19 CNS is 94.1%; in the experiment with U251 CNS it was 99.1%; with PC-3 prostate, 103%; in the experiment on SK-MEL-5 melanoma, 92%; in the experiment with UACC-62 melanoma, 94%; in the experiment on LOX IMVI melanoma it was 98.1%. Moreover, the growth in the experiment with SK-MEL-28 melanoma is 97.3%; in the experiment with SK-MEL-2 melanoma, 112%.

Consider `O=C(CSc1nc2sc3c(c2c(=O)n1-c1ccc(Cl)cc1)CCCC3)NNC(=O)Nc1ccc(Cl)c(C(F)(F)F)c1`, for which the growth with K-562 leukemia is 11.7%; with MALME-3M melanoma, 22.5%; with MDA-MB-231 breast it was 61.2%; with RXF 393 renal, 70.5%; with SF-268 CNS, 67%; in the experiment on SF-295 CNS it was 9.82% (active). The growth in the experiment on SF-539 CNS is 73.1%; in the experiment on UACC-257 melanoma, 46.5%; in the experiment on M14 melanoma, 44%; with HCT-15 colon it was 24.5%; in the experiment on HT29 colon it was 6.06% (active); with SNB-75 CNS, 42.1%. The growth was 50.4% with SNB-19 CNS; 4.22% (active) in the experiment with U251 CNS; -2.4% (active) with PC-3 prostate; 34.7% in the experiment on SK-MEL-5 melanoma; 37.1% in the experiment on UACC-62 melanoma; 1.34% (active) with LOX IMVI melanoma. Also, the growth in the experiment with SK-MEL-28 melanoma is 53.7%; with SK-MEL-2 melanoma it was -9.26% (active).

`O=C(CSc1nccc(=O)[nH]1)Nc1ccc(-c2nc3ccccc3[nH]2)cc1`: the growth with K-562 leukemia is 105%; in the experiment with MALME-3M melanoma, 101%; in the experiment on MDA-MB-231 breast it was 102%; in the experiment on RXF 393 renal it was 128%; in the experiment on SF-268 CNS, 115%; in the experiment on SF-295 CNS, 115%. The growth was 98.9% in the experiment on SF-539 CNS; 108% in the experiment with UACC-257 melanoma; 110% with M14 melanoma; 108% with HCT-15 colon; 109% in the experiment with HT29 colon; 122% with SNB-75 CNS. The growth in the experiment with SNB-19 CNS is 103%; with U251 CNS, 106%; in the experiment with PC-3 prostate it was 92.6%; with SK-MEL-5 melanoma it was 99.7%; in the experiment with UACC-62 melanoma, 99.7%; with LOX IMVI melanoma, 96.9%. Further, the growth in the experiment on SK-MEL-28 melanoma was 98.9%; with SK-MEL-2 melanoma it was 107%.
